According to PubChem BioAssay (EPA / NIEHS):
Where “and” joins values, the source holds several entries; their conditions need not be identical. Equal values may be shown once. Results filed as inconclusive are left out. Some compounds were tested as several samples or in several runs, with calls that do not always agree. Calls of active or inactive are those of the source. How the source made its calls, unless noted: active means hit-call score of the fitted dose curve at least 0.9, where 1 is the maximum; inactive means score below 0.9.

Assays:
[1] = read-out: Intercellular Adhesion Molecule 1 (ICAM1), ICAM1 (gene 3383); assay: BSK_3C_ICAM1: BioMAP Diversity Plus: 3C Assay for Intercellular Adhesion Molecule 1 (ICAM1) Biomarker Activity (AID 2283003); conditions: primary human endothelial cells (HUVEC); actives raise or lower the signal
Procedure, shortened: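 Primary human umbilical vein endothelial cells in the BioMAP 3C system were exposed to chemicals for 24 h, then ICAM-1 was quantified by ELISA. Activity was fitted bidirectionally against the DMSO negative control baseline.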

[2] = molecular target: Retinoic acid receptor alpha (Homo sapiens) (UniProt P10276); assay: ATG_RARa_TRANS: Attagene TRANS-FACTORIAL HepG2 Assay for human Retinoic Acid Receptor alpha (RARa) (AID 2283005; active means hit-call score of the fitted dose curve at least 0.9, where 1 is the maximum)
Procedure, shortened: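 HepG2 cells transiently transfected with multiple reporter units expressing chimeric RARα-GAL4 fusion, with GAL4-UAS-driven reporters. After 24 h compound exposure, reporter mRNA induction quantified by RT-PCR and capillary electrophoresis with fluorescent labeling; gain-of-signal fitted relative to DMSO control.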

[3] = BSK_3C_Proliferation: Cell Proliferation Assessment in the BioMAP Diversity Plus: 3C Assay (AID 2283006); conditions: primary human endothelial cells (HUVEC);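 on AC50: potency may reflect either rise or fall in cell number versus DMSO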
Procedure, shortened: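 Human umbilical vein endothelial cells were grown sub-confluent and exposed to chemical for 48 h, then fixed with 10% TCA and stained with 0.1% sulforhodamine B; absorbance at 560 nm gave relative cell number, fitted bidirectionally against DMSO baseline.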

[4] = molecular target: Peroxisome proliferator-activated receptor gamma (Homo sapiens) (UniProt P37231); assay: ATG_PPARg_TRANS: Attagene TRANS-FACTORIAL HepG2 Assay for human Peroxisome Proliferator-activated Receptor-gamma (PPARg) (AID 2283007; active means hit-call score of the fitted dose curve at least 0.9, where 1 is the maximum)
Procedure, shortened: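 Transient transfection of HepG2 with GAL4-UAS-driven reporter units; chemical dosing 24 h; total RNA → oligo(dT) RT → PCR with reporter primers → 6-FAM primer extension → HpaI digest 2 h 37 C → capillary electrophoresis. Positive direction vs DMSO.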

[5] = molecular target: Nuclear receptor subfamily 1 group I member 2 (Homo sapiens) (UniProt O75469); assay: ATG_PXR_TRANS: Attagene TRANS-FACTORIAL HepG2 Assay for human Pregnane X Receptor (PXR) (AID 2283008; active means hit-call score of the fitted dose curve at least 0.9, where 1 is the maximum)
Procedure, shortened: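 Fluorescence intensity of FAM-labelled, HpaI-digested reporter amplicons, separated by capillary electrophoresis, quantifies induction. HepG2 cells with PXR-Gal4 trans-reporter system were exposed 24 h; DMSO defines baseline.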

[6] = molecular target: human Retinoic Acid Receptor gamma (RARg), RARG (gene 5916) (UniProt P13631); assay: ATG_RARg_TRANS: Attagene TRANS-FACTORIAL HepG2 Assay for human Retinoic Acid Receptor gamma (RARg) (AID 2283009; active means hit-call score of the fitted dose curve at least 0.9, where 1 is the maximum)
Procedure, shortened: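 HepG2 cells transiently transfected with multiplexed reporter units expressing chimeric RARg-GAL4 and GAL4-UAS-driven reporters; 24 h compound exposure. Reporter mRNA quantified by RT-PCR with fluorescent labelling and capillary electrophoresis; gain-of-signal fitted relative to DMSO baseline.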

[7] = molecular target: human RAR-related Orphan Receptor beta (RORb), RORB (gene 6096) (UniProt Q92753); assay: ATG_RORb_TRANS: Attagene TRANS-FACTORIAL HepG2 Assay for human RAR-related Orphan Receptor beta (RORb) (AID 2283010; active means hit-call score of the fitted dose curve at least 0.9, where 1 is the maximum)
Procedure, shortened: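 HepG2 cells were transiently transfected with multiplexed GAL4-UAS reporter units expressing chimeric nuclear receptor–GAL4 proteins, then dosed for 24 h. Reporter mRNA was quantified by RT-PCR with fluorescent labelling and capillary electrophoresis; gain of signal was fitted relative to DMSO.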

[8] = molecular target: Retinoic acid receptor RXR-alpha (Homo sapiens) (UniProt P19793); assay: ATG_RXRa_TRANS: Attagene TRANS-FACTORIAL HepG2 Assay for human Retinoid X Receptor alpha (RXRa) (AID 2283012; active means hit-call score of the fitted dose curve at least 0.9, where 1 is the maximum)
Procedure, shortened: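 HepG2 cells transiently transfected with multiplexed GAL4-UAS reporter units and chimeric NR-GAL4 fusions, dosed 24 h. Reporter mRNA measured by RT-PCR, FAM labelling, HpaI digestion and capillary electrophoresis; gain-of-signal fitted relative to DMSO baseline.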

[9] = molecular target: human Retinoid X Receptor beta (RXRb), RXRB (gene 6257) (UniProt P28702); assay: ATG_RXRb_TRANS: Attagene TRANS-FACTORIAL HepG2 Assay for human Retinoid X Receptor beta (RXRb) (AID 2283013; active means hit-call score of the fitted dose curve at least 0.9, where 1 is the maximum)
Procedure, shortened: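 HepG2 cells transiently transfected with multiplexed reporter units driven by GAL4-UAS and exogenous chimeric NR-Gal4 proteins; treated 24 h. Reporter mRNA measured by RT-PCR, 6-FAM labelling and capillary electrophoresis; gain-of-signal fitted versus DMSO baseline.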

[10] = read-out: E-selectin (Homo sapiens) (UniProt P16581); assay: BSK_3C_Eselectin: BioMAP Diversity Plus: 3C Assay for Eselectin Biomarker Activity (AID 2283015); conditions: primary human endothelial cells (HUVEC); actives raise or lower the signal
Procedure, shortened: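 Primary human umbilical vein endothelial cells (3C system) were dosed with chemical and cell-surface E-selectin measured by ELISA 24 h later. Bidirectional curve fitting used DMSO as negative control and baseline.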

[11] = read-out: Interleukin-1 alpha (IL1a), IL1A (gene 3552); assay: BSK_BE3C_IL1a: BioMAP Diversity Plus: BE3C Assay for Interleukin-1 alpha (IL1a) Biomarker Activity (AID 2283016); conditions: primary human bronchial epithelial cells; actives raise or lower the signal
Procedure, shortened: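 Human primary bronchial epithelial cells (BE3C system) were dosed with compound and IL-1a measured by ELISA 24 h later. Activity was fitted bidirectionally against DMSO baseline; cytotoxicity was tracked in parallel cultures by SRB total-protein staining.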

[12] = read-out: Monocyte Chemoattractant Protein-1 (MCP1), CCL2 (gene 6347); assay: BSK_3C_MCP1: BioMAP Diversity Plus: 3C Assay for Monocyte Chemoattractant Protein-1 (MCP1) Biomarker Activity (AID 2283017); conditions: primary human endothelial cells (HUVEC); actives raise or lower the signal
Procedure, shortened: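 Primary human umbilical vein endothelial cells (3C system) were exposed to test chemical for 24 h, after which MCP-1 was quantified by ELISA. Activity was fitted bidirectionally against DMSO as negative control and baseline.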

[13] = read-out: Monocyte Chemoattractant Protein-1 (MCP1), CCL2 (gene 6347); assay: BSK_4H_MCP1: BioMAP Diversity Plus: 4H Assay for Monocyte Chemoattractant Protein-1 (MCP1) Biomarker Activity (AID 2283018); conditions: primary human endothelial cells (HUVEC); actives raise or lower the signal
Procedure, shortened: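 Human umbilical vein endothelial cells (4H system) dosed with chemical; MCP-1 measured by ELISA 24 h after dosing. Bidirectional curve fitting against DMSO negative control as baseline; parallel SRB total-protein staining tracks overt cytotoxicity.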

[14] = read-out: Human Leukocyte Antigen - DR isotype (HLADR), HLA-DRA (gene 3122); assay: BSK_3C_HLADR: BioMAP Diversity Plus: 3C Assay for Human Leukocyte Antigen - DR isotype (HLADR) Biomarker Activity (AID 2283019); conditions: primary human endothelial cells (HUVEC); actives raise or lower the signal
Procedure, shortened: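 Primary human umbilical vein endothelial cells (3C system) were dosed with compound and cell-surface HLA-DR was quantified by ELISA at 24 h. Activity was fitted bidirectionally against DMSO as negative control and baseline.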

[15] = read-out: Interleukin-8 (IL8), CXCL8 (gene 3576); assay: BSK_3C_IL8: BioMAP Diversity Plus: 3C Assay for Interleukin-8 (IL8) Biomarker Activity (AID 2283020); conditions: primary human endothelial cells (HUVEC); actives raise or lower the signal
Procedure, shortened: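 Primary human umbilical vein endothelial cells (3C system) were exposed to test chemical for 24 h, then IL-8 was quantified by ELISA. Responses were fitted bidirectionally against DMSO vehicle as baseline.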

[16] = read-out: Monokine induced gamma interferon (MIG), CXCL9 (gene 4283); assay: BSK_3C_MIG: BioMAP Diversity Plus: 3C Assay for Monokine induced gamma interferon (MIG) Biomarker Activity (AID 2283021); conditions: primary human endothelial cells (HUVEC); actives raise or lower the signal;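 on AC50: MIG protein level measured by immunoassay in the treated endothelial cultures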
Procedure, shortened: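 Primary human umbilical vein endothelial cells in the 3C system were exposed to chemical for 24 h, after which MIG was quantified by ELISA. Activity was fitted bidirectionally against DMSO as negative control and baseline.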

[17] = molecular target: human Vitamin D Receptor (VDR), VDR (gene 7421) (UniProt P11473); assay: ATG_VDR_TRANS: Attagene TRANS-FACTORIAL HepG2 Assay for human Vitamin D Receptor (VDR) (AID 2283022; active means hit-call score of the fitted dose curve at least 0.9, where 1 is the maximum)
Procedure, shortened: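 HepG2 cells were transiently transfected with multiple GAL4-UAS reporter units, so signal reflects exogenous chimeric receptor-Gal4 activity. After 24 h compound exposure, reporter mRNA was measured by RT-PCR, fluorescent labelling and capillary electrophoresis, fitted for gain of signal versus DMSO.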

[18] = molecular target: human Retinoic Acid Receptor beta (RARb), RARB (gene 5915) (UniProt P10826); assay: ATG_RARb_TRANS: Attagene TRANS-FACTORIAL HepG2 Assay for human Retinoic Acid Receptor beta (AID 2283004; active means hit-call score of the fitted dose curve at least 0.9, where 1 is the maximum)
Procedure, shortened: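 HepG2 cells transiently transfected with multiplexed GAL4-UAS reporter units expressing chimeric NR–Gal4 fusions; 24 h compound exposure. Reporter mRNA quantified by RT-PCR, 6-FAM labelling, HpaI digestion and capillary electrophoresis; gain-of-signal fitted against DMSO baseline.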

[19] = molecular target: human Thyroid Receptor alpha (THRa1), THRA (gene 7067) (UniProt P10827); assay: ATG_THRa1_TRANS: Attagene TRANS-FACTORIAL HepG2 Assay for human Thyroid Receptor alpha (THRa1) (AID 2283014; active means hit-call score of the fitted dose curve at least 0.9, where 1 is the maximum)
Procedure, shortened: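 HepG2 cells transiently transfected with multiplexed GAL4-UAS reporter units for exogenous chimeric THRa1-Gal4; reporter mRNA measured 24 h after dosing by RT-PCR, 6-FAM labelling, HpaI digestion and capillary electrophoresis. Gain-of-signal fitted versus DMSO baseline.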

[20] = molecular target: human RAR-related Orphan Receptor gamma (RORg), RORC (gene 6097) (UniProt P51449); assay: ATG_RORg_TRANS: Attagene TRANS-FACTORIAL HepG2 Assay for human RAR-related Orphan Receptor gamma (RORg) (AID 2283011; active means hit-call score of the fitted dose curve at least 0.9, where 1 is the maximum)
Procedure, shortened: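 Readout: reporter transcript induction (RT-PCR, fluorescent primer extension, capillary electrophoresis) after 24 h compound exposure of transiently transfected HepG2 cells carrying a RORg-Gal4 chimera and GAL4-UAS reporters; DMSO served as baseline, with increasing signal fitted.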

Measured: AC50

Nuclear receptor subfamily 1 group I member 2 (Homo sapiens), sequence (O75469 whole entry, looked up, the tested form may be a part): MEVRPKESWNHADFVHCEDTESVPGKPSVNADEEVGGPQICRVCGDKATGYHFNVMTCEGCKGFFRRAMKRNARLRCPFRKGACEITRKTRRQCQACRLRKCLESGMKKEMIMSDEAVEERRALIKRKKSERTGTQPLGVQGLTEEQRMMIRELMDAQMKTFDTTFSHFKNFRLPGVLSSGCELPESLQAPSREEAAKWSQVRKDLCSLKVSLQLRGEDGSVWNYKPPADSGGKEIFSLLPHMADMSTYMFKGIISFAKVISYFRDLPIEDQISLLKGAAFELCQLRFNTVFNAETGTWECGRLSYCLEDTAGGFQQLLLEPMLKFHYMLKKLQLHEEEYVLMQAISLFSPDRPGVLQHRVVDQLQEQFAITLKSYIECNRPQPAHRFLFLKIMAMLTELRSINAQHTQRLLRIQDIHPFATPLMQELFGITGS
E-selectin (Homo sapiens), sequence (P16581 whole entry, looked up): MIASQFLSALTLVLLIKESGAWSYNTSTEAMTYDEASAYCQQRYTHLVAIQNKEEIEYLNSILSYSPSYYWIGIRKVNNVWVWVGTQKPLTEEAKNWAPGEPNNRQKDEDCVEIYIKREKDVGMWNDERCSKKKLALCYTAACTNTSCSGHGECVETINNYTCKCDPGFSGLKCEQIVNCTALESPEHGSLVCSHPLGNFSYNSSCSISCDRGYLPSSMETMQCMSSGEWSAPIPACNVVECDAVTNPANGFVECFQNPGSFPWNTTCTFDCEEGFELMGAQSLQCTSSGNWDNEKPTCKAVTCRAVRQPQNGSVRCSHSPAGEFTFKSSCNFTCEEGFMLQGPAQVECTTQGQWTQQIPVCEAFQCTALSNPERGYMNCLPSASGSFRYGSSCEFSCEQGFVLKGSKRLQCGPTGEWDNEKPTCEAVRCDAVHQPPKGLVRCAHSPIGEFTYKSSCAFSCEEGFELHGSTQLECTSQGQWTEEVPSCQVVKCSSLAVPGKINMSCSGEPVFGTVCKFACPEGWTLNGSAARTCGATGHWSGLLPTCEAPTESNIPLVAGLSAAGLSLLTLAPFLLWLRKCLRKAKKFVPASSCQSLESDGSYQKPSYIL
human Retinoic Acid Receptor beta (RARb), RARB (gene 5915), sequence (P10826 whole entry, looked up, the tested form may be a part): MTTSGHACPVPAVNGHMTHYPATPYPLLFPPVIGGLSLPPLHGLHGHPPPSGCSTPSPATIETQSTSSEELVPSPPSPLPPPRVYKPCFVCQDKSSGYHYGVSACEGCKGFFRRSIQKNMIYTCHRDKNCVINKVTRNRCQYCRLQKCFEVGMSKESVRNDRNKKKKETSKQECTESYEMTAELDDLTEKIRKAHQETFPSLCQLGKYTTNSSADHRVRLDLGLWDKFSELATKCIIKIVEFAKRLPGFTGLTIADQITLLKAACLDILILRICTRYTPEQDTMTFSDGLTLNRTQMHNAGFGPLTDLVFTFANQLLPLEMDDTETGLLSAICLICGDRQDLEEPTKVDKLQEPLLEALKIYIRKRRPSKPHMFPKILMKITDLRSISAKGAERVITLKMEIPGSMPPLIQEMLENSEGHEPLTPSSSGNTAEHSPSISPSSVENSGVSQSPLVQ
human Thyroid Receptor alpha (THRa1), THRA (gene 7067), sequence (P10827 whole entry, looked up, the tested form may be a part): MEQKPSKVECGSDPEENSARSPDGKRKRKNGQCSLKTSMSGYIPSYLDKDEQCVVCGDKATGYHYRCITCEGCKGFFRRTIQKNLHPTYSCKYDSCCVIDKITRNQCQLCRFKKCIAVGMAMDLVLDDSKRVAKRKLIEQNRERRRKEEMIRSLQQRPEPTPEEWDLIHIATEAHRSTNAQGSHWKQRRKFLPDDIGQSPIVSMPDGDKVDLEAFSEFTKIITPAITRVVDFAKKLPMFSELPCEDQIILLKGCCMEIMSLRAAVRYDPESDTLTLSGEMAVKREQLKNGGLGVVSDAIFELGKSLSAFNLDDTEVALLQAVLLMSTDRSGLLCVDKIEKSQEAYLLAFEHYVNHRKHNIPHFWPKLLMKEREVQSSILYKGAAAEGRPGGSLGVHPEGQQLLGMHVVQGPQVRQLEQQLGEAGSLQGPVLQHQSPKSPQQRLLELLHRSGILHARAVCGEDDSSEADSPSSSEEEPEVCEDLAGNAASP
human RAR-related Orphan Receptor beta (RORb), RORB (gene 6096), sequence (Q92753 whole entry, looked up, the tested form may be a part): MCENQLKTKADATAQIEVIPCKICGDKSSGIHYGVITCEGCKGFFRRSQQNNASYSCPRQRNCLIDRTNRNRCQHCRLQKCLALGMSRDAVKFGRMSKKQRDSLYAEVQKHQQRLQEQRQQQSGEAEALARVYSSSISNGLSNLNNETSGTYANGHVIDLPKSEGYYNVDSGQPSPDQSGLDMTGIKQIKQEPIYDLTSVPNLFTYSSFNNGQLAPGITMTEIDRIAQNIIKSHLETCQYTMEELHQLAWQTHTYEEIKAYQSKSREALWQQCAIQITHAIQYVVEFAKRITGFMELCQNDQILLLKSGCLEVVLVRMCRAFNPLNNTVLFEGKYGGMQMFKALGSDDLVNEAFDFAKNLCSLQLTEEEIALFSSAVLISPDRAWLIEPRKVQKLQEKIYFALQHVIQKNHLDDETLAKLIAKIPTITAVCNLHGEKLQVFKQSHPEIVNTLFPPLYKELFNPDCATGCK
human Vitamin D Receptor (VDR), VDR (gene 7421), sequence (P11473 whole entry, looked up, the tested form may be a part): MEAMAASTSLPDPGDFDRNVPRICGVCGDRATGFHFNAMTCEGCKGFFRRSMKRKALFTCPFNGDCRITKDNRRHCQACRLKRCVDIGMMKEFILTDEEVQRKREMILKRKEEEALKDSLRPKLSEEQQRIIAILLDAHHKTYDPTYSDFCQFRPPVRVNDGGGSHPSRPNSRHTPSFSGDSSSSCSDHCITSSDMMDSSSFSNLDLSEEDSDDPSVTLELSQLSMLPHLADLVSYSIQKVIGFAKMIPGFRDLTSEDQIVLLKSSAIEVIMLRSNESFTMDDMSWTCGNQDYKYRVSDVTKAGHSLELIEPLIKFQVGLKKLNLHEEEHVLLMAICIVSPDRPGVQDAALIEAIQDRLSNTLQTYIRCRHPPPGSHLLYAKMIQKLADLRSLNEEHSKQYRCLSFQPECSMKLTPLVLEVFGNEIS
Retinoic acid receptor alpha (Homo sapiens), sequence (P10276 whole entry, looked up, the tested form may be a part): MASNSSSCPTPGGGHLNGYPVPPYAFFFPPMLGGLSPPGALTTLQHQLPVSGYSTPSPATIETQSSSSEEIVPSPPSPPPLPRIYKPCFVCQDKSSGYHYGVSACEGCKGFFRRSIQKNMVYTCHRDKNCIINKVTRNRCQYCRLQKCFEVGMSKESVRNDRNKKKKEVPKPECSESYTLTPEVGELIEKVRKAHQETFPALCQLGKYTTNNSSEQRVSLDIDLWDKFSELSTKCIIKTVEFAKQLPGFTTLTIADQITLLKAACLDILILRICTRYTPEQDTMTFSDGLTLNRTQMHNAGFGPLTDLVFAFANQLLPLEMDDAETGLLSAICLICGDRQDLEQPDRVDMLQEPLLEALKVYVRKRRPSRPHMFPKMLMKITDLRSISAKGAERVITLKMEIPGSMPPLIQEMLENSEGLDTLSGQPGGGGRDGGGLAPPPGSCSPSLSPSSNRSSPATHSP
Retinoic acid receptor RXR-alpha (Homo sapiens), sequence (P19793 whole entry, looked up, the tested form may be a part): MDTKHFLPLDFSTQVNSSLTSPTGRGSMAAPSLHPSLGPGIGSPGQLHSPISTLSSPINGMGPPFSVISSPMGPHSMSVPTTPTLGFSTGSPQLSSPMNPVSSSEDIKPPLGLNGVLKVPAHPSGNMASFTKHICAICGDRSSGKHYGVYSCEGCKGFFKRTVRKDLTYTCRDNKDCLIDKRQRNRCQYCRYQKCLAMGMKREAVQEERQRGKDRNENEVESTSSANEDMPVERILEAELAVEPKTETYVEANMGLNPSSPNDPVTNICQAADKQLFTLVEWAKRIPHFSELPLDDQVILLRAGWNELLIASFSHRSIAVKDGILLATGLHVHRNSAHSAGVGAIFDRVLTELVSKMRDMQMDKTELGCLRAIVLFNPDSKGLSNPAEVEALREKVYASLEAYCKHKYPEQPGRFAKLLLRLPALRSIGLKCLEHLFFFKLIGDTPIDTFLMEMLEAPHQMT
human Retinoid X Receptor beta (RXRb), RXRB (gene 6257), sequence (P28702 whole entry, looked up, the tested form may be a part): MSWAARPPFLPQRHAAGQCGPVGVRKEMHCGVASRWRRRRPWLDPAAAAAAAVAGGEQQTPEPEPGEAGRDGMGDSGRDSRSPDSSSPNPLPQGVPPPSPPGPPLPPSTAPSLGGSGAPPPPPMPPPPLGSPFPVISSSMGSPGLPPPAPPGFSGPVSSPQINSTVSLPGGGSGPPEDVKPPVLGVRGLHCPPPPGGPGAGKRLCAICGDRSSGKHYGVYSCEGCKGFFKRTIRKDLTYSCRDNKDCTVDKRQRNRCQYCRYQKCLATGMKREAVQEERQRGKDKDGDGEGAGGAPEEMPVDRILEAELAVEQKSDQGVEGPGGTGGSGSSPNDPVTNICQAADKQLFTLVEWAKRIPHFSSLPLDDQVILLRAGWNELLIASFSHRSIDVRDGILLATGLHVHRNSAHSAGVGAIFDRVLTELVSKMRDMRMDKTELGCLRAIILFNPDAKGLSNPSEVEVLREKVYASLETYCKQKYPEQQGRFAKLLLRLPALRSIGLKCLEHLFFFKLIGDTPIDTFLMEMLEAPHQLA
human Retinoic Acid Receptor gamma (RARg), RARG (gene 5916), sequence (P13631 whole entry, looked up, the tested form may be a part): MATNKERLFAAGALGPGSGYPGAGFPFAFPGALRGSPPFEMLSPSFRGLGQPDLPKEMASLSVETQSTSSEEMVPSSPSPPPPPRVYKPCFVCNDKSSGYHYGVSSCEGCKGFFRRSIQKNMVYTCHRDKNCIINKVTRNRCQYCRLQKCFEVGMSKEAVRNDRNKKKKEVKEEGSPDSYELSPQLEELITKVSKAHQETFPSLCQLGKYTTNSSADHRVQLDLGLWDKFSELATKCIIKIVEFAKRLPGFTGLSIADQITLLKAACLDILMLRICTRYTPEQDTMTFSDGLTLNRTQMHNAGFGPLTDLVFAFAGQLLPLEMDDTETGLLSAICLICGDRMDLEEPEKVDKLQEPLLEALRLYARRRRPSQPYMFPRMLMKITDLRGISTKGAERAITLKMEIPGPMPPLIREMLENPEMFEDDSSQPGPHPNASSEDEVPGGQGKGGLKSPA

O=C(CC(=O)C(F)(F)C(F)(F)C(F)(F)F)c1cccs1
inactive: [2] | [5] | [6] | [7] | [8] | [9] | [17]
active: [1] 46.2 µM and 50 µM | [3] 15.1 µM and 16.5 µM | [4] 5.3 µM and 10.5 µM | [5] 13.9 µM | [10] 51.4 µM and 52.5 µM | [11] 29.5 µM and 28.9 µM | [12] 40 µM and 41.2 µM | [13] 23.5 µM and 29.1 µM | [14] 24.1 µM and 24.6 µM | [15] 15.8 µM and 17.3 µM | [16] 51.9 µM and 52.2 µM

Cc1ccc(N=Nc2c(O)ccc3ccccc23)c(C)c1
active: [3] 15 µM | [4] 6.99 µM | [5] 3.36 µM | [14] 14.8 µM
not listed: [2] | [8] | [17] | [20]
inactive: all other assays above

CCC(C)c1ccccc1O (stereo not drawn)
active: [5] 45.7 µM and 24.8 µM
not listed: [2] | [6] | [9] | [18] | [19]
inactive: all other assays above

C=CC(=C)CC/C=C(\C)CCC=C(C)C
active: [5] 6.93 µM
not listed: [4] | [6] | [8] | [9] | [17] | [19]
inactive: all other assays above

NC(=NCCCCCCN=C(N)/N=C(\N)Nc1ccc(Cl)cc1)/N=C(\N)Nc1ccc(Cl)cc1
active: [1] 10.5 µM | [3] 4.95 µM | [4] 8.54 µM | [19] 8.56 µM and 6.83 µM | [10] 7.27 µM | [11] 4.74 µM | [12] 5.59 µM | [13] 1.47 µM | [14] 4.82 µM | [15] 3.88 µM | [16] 9.77 µM
inactive: [4] | [5] | [7] | [20] | [8] | [9] | [19]

COC1=CC(=O)C[C@@H](C)[C@]12Oc1c(Cl)c(OC)cc(OC)c1C2=O
active: [3] 28.3 µM
not listed: [2] | [7] | [9] | [17] | [18] | [20]
inactive: all other assays above

O=P(O)(O)CCC(F)(F)C(F)(F)C(F)(F)C(F)(F)C(F)(F)C(F)(F)C(F)(F)C(F)(F)F
active: [3] 30 µM and 30.1 µM
not listed: [5] | [6]
inactive: all other assays above
